Records with an inconclusive call do not appear. Calls come from the whole dose curve; as a rule, active = well fitted inhibition curve with a large enough effect; inconclusive = small, poorly fitted or top-dose-only effect; inactive = flat fitted curve, though single readings scatter. Bridge positions count the residues as written; N and C are the ends. Square brackets hold non-standard residues; d marks the D form. Peptide text beside a SMILES is read from it. * marks the point of attachment. ξ: configuration not given here. Octanoyl(6-Me) = CCC(C)CCCCC(=O)*; ξThr(3R) = C[C@@H](O)C(N)C(=O)O; dDab = NCC[C@@H](N)C(=O)O; Dab = NCC[C@H](N)C(=O)O
These compounds were tested against Luciferin 4-monooxygenase (Photinus pyralis) (UniProt P08659) (assay: Biochemical firefly luciferase enzyme assay for NPC (AID 624030;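 note: purified P. pyralis luciferase at 10 nM with luciferin and ATP substrate; 0% = DMSO and -100% = full luciferase inhibition by PTC124 control; nearly all actives have a fitted effect of over 70% in size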)). Details: purified P. pyralis luciferase, luminescence, 5 min; series mostly up to 58.6 µM; activity change, negative = inhibition: at the top concentration.
Procedure, shortened: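 Counter-screen for direct inhibition of the luciferase enzyme by approved-drug library compounds, run at 10 nM enzyme in 50 mM Tris acetate (final). Luminescence was read within 5 min of enzyme-buffer addition and normalized to PTC124 versus DMSO (0%).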

Chain of Luciferin 4-monooxygenase (Photinus pyralis) (P08659 whole entry, looked up): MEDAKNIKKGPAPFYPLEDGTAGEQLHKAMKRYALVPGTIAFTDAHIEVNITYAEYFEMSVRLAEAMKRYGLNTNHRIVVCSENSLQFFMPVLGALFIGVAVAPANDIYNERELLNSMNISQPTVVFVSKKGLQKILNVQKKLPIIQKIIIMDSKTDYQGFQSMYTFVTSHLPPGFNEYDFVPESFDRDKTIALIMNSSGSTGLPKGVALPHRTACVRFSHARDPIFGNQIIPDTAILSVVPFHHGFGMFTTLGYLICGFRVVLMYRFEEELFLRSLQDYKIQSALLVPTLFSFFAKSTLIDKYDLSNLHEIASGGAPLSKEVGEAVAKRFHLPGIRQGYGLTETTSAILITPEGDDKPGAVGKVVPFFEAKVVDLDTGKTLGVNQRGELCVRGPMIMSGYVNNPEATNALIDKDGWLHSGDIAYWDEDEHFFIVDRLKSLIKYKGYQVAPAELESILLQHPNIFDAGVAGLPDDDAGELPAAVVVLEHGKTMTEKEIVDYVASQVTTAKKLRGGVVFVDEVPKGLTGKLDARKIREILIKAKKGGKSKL

Activity change, negative = inhibition, inactive:
CC1NC(=O)C(N)CNC(=O)C(C2CCN=C(N)N2)NC(=O)/C(=C/NC(N)=O)NC(=O)C(CNC(=O)CC(N)CCCN)NC1=O (stereo not given) 9.29% [at 24.9 µM]
C[N+]1(C)CCC(OC(=O)CC(O)(c2ccccc2)C2CCCC2)C1 (stereo not given) 0.887%
O=C1C=C(CO)OCC1=O 0.441%
COC(=O)C1=C(C)NC(C)=C(C(=O)O[C@H]2CCN(Cc3ccccc3)C2)C1c1cccc([N+](=O)[O-])c1 (stereo not given in full) -0.631%
c1ccc(C(OC2CCCN(CCc3ccc4c(c3)OCO4)C2)c2ccccc2)cc1 (stereo not given) 0.0642%
CO[C@@H]1[C@@H]([C@H](C)[C@@H]2O[C@@]3(CC[C@@](C)([C@H]4CC[C@@](C)([C@H]5O[C@H]([C@H]6O[C@](C)(O)[C@H](C)C[C@@H]6C)C[C@H]5O[C@H]5C[C@@H](OC)[C@H](OC)[C@@H](C)O5)O4)O3)C[C@@H](O)[C@@H]2C)O[C@@](O)(CC(=O)O)[C@H](C)[C@H]1OC -1.07%
CCC[C@@H]1CC(C(=O)NC(C2O[C@H](SC)C(OP(=O)(O)O)[C@H](O)[C@H]2O)[C@H](C)Cl)N(C)C1 (stereo not given in full) -3.85%
CCC(C)CCCCC(=O)N[C@@H](CCN)C(=O)N[C@H](C(=O)N[C@@H](CCN)C(=O)N[C@H]1CCNC(=O)C([C@@H](C)O)NC(=O)[C@@H](CCN)NC(=O)[C@H](CCN)NC(=O)[C@H](CC(C)C)NC(=O)[C@@H](CC(C)C)NC(=O)[C@H](CCN)NC1=O)[C@@H](C)O (stereo partly drawn) ({Octanoyl(6-Me)}-[Dab]T[Dab][Dab][Dab][dL]L[Dab][dDab][ξThr(3R)]; lactam 4-C) 11.7%
CCC[C@H]1C[C@H](C(=O)NC(C(C)Cl)C2O[C@@H](SC)C(OP(=O)(O)O)[C@@H](O)[C@@H]2O)N(C)C1 (stereo not given in full) -0.944%
COC1=C(C(=O)O)N2C(=O)[C@@H](NC(=O)C(N)C3C=CCC=C3)[C@H]2SC1 (stereo not given in full) -1.33%
CCN1C(=O)c2ccccc2C1Nc1cccc(OCCN2CCCCC2)c1 (stereo not given) 1.18%
CSCC[C@H](NC(=O)[C@@H](Cc1ccc(O[S+](=O)([O-])O)cc1)NC(=O)[C@H](N)CC(=O)O)C(=O)NCC(=O)N[C@@H](Cc1c[nH]c2ccccc12)C(=O)N[C@H](CCSC)C(=O)N[C@H](CC(=O)O)C(=O)N[C@@H](Cc1ccccc1)C(N)=O -9.06%
Cc1ccccc1C(=O)N1CC/C(=N/OS(=O)(=O)O)c2ccc(Cl)cc21 -7.44%
CC(C)=CCC/C(C)=C\CC/C(C)=C\CC/C=C(\C)CC/C=C(\C)CCC=C(C)C 2.76%
CCN(CCO)CCn1c(Cc2ccccc2)nc2c1c(=O)n(C)c(=O)n2C -2.58%
CC(C)(C)NC(=O)[C@H]1CC[C@H]2[C@@H]3CC=C4C=C(C(=O)O)CC[C@@]4(C)[C@H]3CC[C@]12C -5.42%
CC(NC(CCc1ccccc1)C(=O)O)C(=O)N1CCCC1C(=O)O (stereo not given) -0.0943%
CCCCCCCC(=O)CC[C@H]1[C@@H](C/C=C/CCCC(=O)OC(C)C)[C@@H](O)C[C@H]1O 2.73%
CN1C2CCC1CC(NC(=O)n1c(=O)[nH]c3ccccc31)C2 (stereo not given) -1.13%
O=S(=O)(O)OCC1OC(COS(=O)(=O)O)(C2(OS(=O)(=O)O)OC(CO)C(OS(=O)(=O)O)C(OS(=O)(=O)O)C2OS(=O)(=O)O)C(OS(=O)(=O)O)C1OS(=O)(=O)O (stereo not given) -0.087%
CCC(=O)Oc1ccc2c(c1)CCC1C2CC[C@]2(C)C(OC(=O)CC)CCC12 (stereo not given in full) 1.77%
C=C[C@]1(C)C[C@@H](OC(=O)CO)[C@]2(C)C(C)CC[C@]3(CCC(=O)[C@H]32)[C@@H](C)[C@@H]1O (stereo not given in full) -0.3%
C(=C1NCCN1)c1cccc2ccccc12 0.0122%
CC1CC2C3CCC4=CC(=O)C=CC4(C)[C@@]3(F)C(O)CC2(C)[C@@]1(O)C(=O)CCl (stereo not given in full) -4.98%
CC(=O)CC/C=C(\C)CC/C=C(/C)CC/C=C(\C)CCC=C(C)C -0.539%
CN[C@H](CC(C)C)C(=O)N[C@H]1C(=O)N[C@@H](CC(N)=O)C(=O)N[C@H]2C(=O)N[C@H]3C(=O)N[C@H](C(=O)N[C@H](C(=O)O)c4cc(O)cc(O)c4-c4cc3ccc4O)[C@H](O)c3ccc(c(Cl)c3)Oc3cc2cc(c3O[C@@H]2OC(CO)[C@@H](O)[C@H](O)[C@H]2O[C@H]2C[C@](C)(N)[C@H](O)[C@H](C)O2)Oc2ccc(cc2Cl)[C@H]1O (stereo not given in full) -5.7%
CO[C@@]1(NC(=O)CSC(F)F)C(=O)N2C(C(=O)O)=C(CSc3nnnn3CCO)CO[C@@H]21 -8.43%
CC[C@H](c1ccccc1)c1noc(CCN(CC)CC)n1 -17%
NC(N)=NCCCC(N)C(=O)O (stereo not given) -0.701%
C=C1/C(=C\C=C2/CCC[C@@]3(C)[C@@H]([C@H](C)OCCC(C)(C)O)CC[C@@H]23)C[C@@H](O)C[C@@H]1O -8.86%
CC1(C)SC2C(NC(=O)C(c3ccccc3)S(=O)(=O)O)C(=O)N2C1C(=O)O (stereo not given) -6.08%
CC[C@@H]1OC(=O)C[C@H](O)[C@@H](C)[C@@H](O[C@H]2O[C@@H](C)[C@H](O[C@@H]3C[C@](C)(O)[C@H](O)[C@@H](C)O3)[C@@H](N(C)C)[C@@H]2O)[C@@H](C=O)C[C@@H](C)C(=O)/C=C/C(C)=C[C@@H]1CO[C@H]1O[C@@H](C)[C@H](O)[C@H](OC)[C@@H]1OC 1.17%
O=C(O)/C=C(/CC(=O)O)C(=O)O -5.89%
Cc1ccc(C(=O)[C@H](C)CN2CCCCC2)cc1 -7.21%
CC(C)(S)C(=O)NC(CS)C(=O)O (stereo not given) -6.64%
COc1ccc2c(C(=S)N(C)CC(=O)O)cccc2c1C(F)(F)F -8.99%
C/C(=C(/CCOC(=O)c1ccccc1)SS/C(CCOC(=O)c1ccccc1)=C(\C)N(C=O)Cc1cnc(C)nc1N)N(C=O)Cc1cnc(C)nc1N -11%
CC(=O)C[C@H]1[C@H](O[C@H]2[C@H](OC(C)C(=O)N[C@@H](C)C(=O)N[C@H](CCC(=O)N[C@@H](CCCCN)C(=O)N[C@H](C)C(=O)O)C(N)=O)[C@@H](NC(=O)O)C(O)O[C@@H]2CO)O[C@H](CO)[C@@H](O)[C@@H]1O (stereo not given in full) 14.9%
O=S(=O)(O)OCC1OC(OC2(COS(=O)(=O)O)OC(COS(=O)(=O)O)C(OS(=O)(=O)O)C2OS(=O)(=O)O)C(OS(=O)(=O)O)C(OS(=O)(=O)O)C1OS(=O)(=O)O (stereo not given) -11.9%
CC(CN1CCOCC1)C(Cc1ccccc1)(Cc1ccccc1)C(=O)N1CCCC1 (stereo not given) 3.31% [at 123 µM]

Reference: PubChem BioAssay (NCATS)
